CHRM4 agonist – human M4 muscarinic receptor agonists, primary screen, CHO-K1 cells, Fluo-8 calcium fluorescence; CHO-K1 hM4/Gqi5; vehicle 0%, full acetylcholine response 100%; activation, % at 3 µM; 360,000 compounds, 0.14% hits; AID 624127, 2012;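 active means activation above the run mean over all test wells plus 3 SD, cut at about 32% in these data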;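 further: peak over basal fluorescence ratio per well then scaled between controls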
Target sequence (P08173 whole entry, looked up): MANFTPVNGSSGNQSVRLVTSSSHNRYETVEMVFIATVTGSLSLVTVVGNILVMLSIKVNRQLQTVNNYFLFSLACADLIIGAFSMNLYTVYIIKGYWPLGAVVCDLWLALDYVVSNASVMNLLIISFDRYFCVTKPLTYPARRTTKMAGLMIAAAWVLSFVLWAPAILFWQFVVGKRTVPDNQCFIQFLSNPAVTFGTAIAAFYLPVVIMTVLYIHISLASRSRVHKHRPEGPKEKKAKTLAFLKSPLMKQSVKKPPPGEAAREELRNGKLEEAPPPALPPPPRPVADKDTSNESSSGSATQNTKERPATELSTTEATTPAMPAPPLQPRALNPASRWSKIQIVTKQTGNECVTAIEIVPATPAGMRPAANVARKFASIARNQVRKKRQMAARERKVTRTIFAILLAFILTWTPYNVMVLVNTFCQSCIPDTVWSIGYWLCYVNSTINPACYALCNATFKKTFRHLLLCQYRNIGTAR
M1 ag – human M1 muscarinic receptor agonists, primary screen, Fluo-8 calcium fluorescence, CHO-K1 cells, HTS; Muscarinic acetylcholine receptor M1 (Homo sapiens), P11229; CHO-K1 hM1, agonist mode; 0% DMSO, 100% acetylcholine EC100; activation, % at 3 µM; 360,000 compounds, 0.33% hits;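 active means activation above the run's mean compound activation plus 3 SD, cut at about 16% in these data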;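 further: peak over basal fluorescence ratio within a 140 s kinetic read after compound addition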
M1 PAM – human M1 muscarinic receptor positive allosteric modulators, primary screen, CHO-K1 cells, Fluo-8 calcium fluorescence, 1536-well; Muscarinic acetylcholine receptor M1 (Homo sapiens), P11229; CHO-K1 hM1, ACh EC20; 0% = ACh EC20, 100% = maximal ACh; activation, % at 3 µM; 360,000 compounds, 0.088% hits; AID 588819, 2011; in the data active means activation above about 19%, passing the limit was not always enough
M4 antag – human M4 muscarinic receptor antagonists, primary screen, CHO cells, Fluo-8 calcium fluorescence | 360,000 compounds, 0.73% hits | inhibition, % at 3 µM | Muscarinic acetylcholine receptor M4 (Homo sapiens), P08173 | CHO-hM4 cells, ACh EC80;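 active means inhibition above its plate's cutoff, the mean inhibition of sample wells plus 3 SD, cut at about 27% in these data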
CHRM1 antagonist – human M1 muscarinic receptor antagonists, primary screen, CHO-K1 cells, Fluo-8 calcium fluorescence, 1536-well. Muscarinic acetylcholine receptor M1 (Homo sapiens), P11229. CHO-K1 hM1, ACh EC80 antagonist. inhibition, % at 3 µM. 360,000 compounds, 1.3% hits. AID 588852, 2011;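 active means percent inhibition above its own plate's cutoff, namely the mean of that plate's compound wells plus 3 SD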;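 further: peak over basal fluorescence ratio during 140 s after agonist addition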
M4 PAM – human M4 muscarinic receptor positive allosteric modulators, primary screen, CHO-K1 cells, Fluo-8 calcium fluorescence; Muscarinic acetylcholine receptor M4 (Homo sapiens), P08173; CHO-K1 hM4/Gqi5, ACh EC20; 0% = ACh EC20, 100% = maximal ACh; activation, % at 3 µM; 360,000 compounds, 0.4% hits;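 active means activation above its plate's cutoff, the mean activation of sample wells plus 3 SD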
A number is an active result. Sampled rows, rich in hits. Any-hit rate of the full collection: about 2.2%.

How did COC(=O)c1ccc(N2CCOCC2)c(NC(=O)c2ccco2)c1 do in these assays?
CHRM4 agonist: inactive; M1 ag: inactive; M1 PAM: inactive; M4 antag: 28; CHRM1 antagonist: inactive; M4 PAM: inactive

Results for O=C(Nc1nnc(-c2ccc3c(c2)CCCC3)o1)c1ccccc1Cl ?
CHRM4 agonist: inactive; M1 ag: inactive; M1 PAM: inactive; M4 antag: inactive; CHRM1 antagonist: inactive; M4 PAM: inactive

How did CN(C)CCNC(=O)c1cccc(S(=O)(=O)Nc2ccc(F)cc2)c1 do in these assays?
CHRM4 agonist: inactive; M1 ag: inactive; M1 PAM: inactive; M4 antag: inactive; CHRM1 antagonist: inactive; M4 PAM: inactive

How did O=C(Nc1ccc(Cl)cc1)Nc1ccccc1NS(=O)(=O)c1cccs1 do in these assays?
CHRM4 agonist: inactive; M1 ag: inactive; M1 PAM: inactive; M4 antag: inactive; CHRM1 antagonist: 34; M4 PAM: inactive

What do the screens show for `O=C(O)C1(NS(=O)(=O)c2ccc(F)c(Cl)c2)CCCCC1`?
CHRM4 agonist: inactive; M1 ag: inactive; M1 PAM: inactive; M4 antag: inactive; CHRM1 antagonist: inactive; M4 PAM: inactive

What do the screens show for `CCOC(=O)CN1C(=O)N[C@@H](c2cccc(F)c2)C(C(C)=O)=C1C`?
CHRM4 agonist: inactive; M1 ag: inactive; M1 PAM: inactive; M4 antag: inactive; CHRM1 antagonist: inactive; M4 PAM: inactive

Results for Cn1nc(C(F)(F)F)c(C(=O)Nc2ccc(F)cc2F)c1Sc1cccc(C(F)(F)F)c1 ?
CHRM4 agonist: inactive; M1 ag: inactive; M1 PAM: inactive; M4 antag: inactive; CHRM1 antagonist: 34.4; M4 PAM: inactive

What do the screens show for `COc1ccccc1NS(=O)(=O)c1ccc2oc(SC(C)C(=O)N3CCNC3=O)nc2c1` (configuration not stated)?
CHRM4 agonist: 32.1; M1 ag: inactive; M1 PAM: inactive; M4 antag: inactive; CHRM1 antagonist: inactive; M4 PAM: inactive

How did CCCCCCCCCCOC(=O)Cn1c(COc2ccccc2)[n+](C)c2ccccc21 do in these assays?
CHRM4 agonist: inactive; M1 ag: inactive; M1 PAM: inactive; M4 antag: 37.7; CHRM1 antagonist: 69.6; M4 PAM: inactive

How did COc1cc(CN(CCN(C)C)Cc2ccccc2)ccc1OCc1ccccc1 do in these assays?
CHRM4 agonist: inactive; M1 ag: inactive; M1 PAM: inactive; M4 antag: inactive; CHRM1 antagonist: 51; M4 PAM: inactive

How did Fc1ccc(COc2ccccc2CNCc2ccncc2)cc1 do in these assays?
CHRM4 agonist: inactive; M1 ag: inactive; M1 PAM: inactive; M4 antag: inactive; CHRM1 antagonist: inactive; M4 PAM: inactive

Results for O=C(c1cc(Br)c(Br)s1)N1CCN(c2ccccn2)CC1 ?
CHRM4 agonist: inactive; M1 ag: inactive; M1 PAM: inactive; M4 antag: inactive; CHRM1 antagonist: 39; M4 PAM: inactive

How did O=C(Nc1ccc(F)cc1)N1CCCN(c2ccc(C(F)(F)F)cn2)CC1 do in these assays?
CHRM4 agonist: inactive; M1 ag: inactive; M1 PAM: inactive; M4 antag: inactive; CHRM1 antagonist: inactive; M4 PAM: inactive

Results for Cc1cc(C)n2nc(SCc3nnc(SCCCCl)o3)nc2n1 ?
CHRM4 agonist: inactive; M1 ag: inactive; M1 PAM: inactive; M4 antag: 32; CHRM1 antagonist: inactive; M4 PAM: inactive

How did CC(C)NC(=O)CCCN1C(=O)c2ccccc2Sc2ncccc21 do in these assays?
CHRM4 agonist: inactive; M1 ag: inactive; M1 PAM: inactive; M4 antag: inactive; CHRM1 antagonist: inactive; M4 PAM: inactive

What do the screens show for `Cc1cccc(C(=O)OCC(=O)NCC2CCCO2)c1O` (configuration not stated)?
CHRM4 agonist: inactive; M1 ag: inactive; M1 PAM: inactive; M4 antag: inactive; CHRM1 antagonist: inactive; M4 PAM: inactive

How did O=C(Cn1cnc2ccccc21)OCC(=O)N1CCCc2ccccc21 do in these assays?
CHRM4 agonist: inactive; M1 ag: inactive; M1 PAM: inactive; M4 antag: inactive; CHRM1 antagonist: inactive; M4 PAM: inactive

Results for CCOC(=O)N1CCC(N2CCCC(C(=O)c3cccc(OC)c3)C2)CC1 (configuration not stated) ?
CHRM4 agonist: inactive; M1 ag: inactive; M1 PAM: inactive; M4 antag: inactive; CHRM1 antagonist: 54; M4 PAM: inactive

How did Cc1nnc(NC(=O)CN2CCN(Cc3c(Cl)cccc3Cl)CC2)s1 do in these assays?
CHRM4 agonist: inactive; M1 ag: inactive; M1 PAM: inactive; M4 antag: inactive; CHRM1 antagonist: inactive; M4 PAM: inactive

What do the screens show for `CC[N+]1(C)CCC(=C2c3ccccc3CC(=O)c3sccc32)CC1` (configuration not stated)?
CHRM4 agonist: inactive; M1 ag: inactive; M1 PAM: inactive; M4 antag: 99.2; CHRM1 antagonist: 98.3; M4 PAM: inactive

Results for O=C(c1ccc(NS(=O)(=O)c2ccc(Cl)c(Cl)c2)cc1)N1CCOCC1 ?
CHRM4 agonist: inactive; M1 ag: inactive; M1 PAM: inactive; M4 antag: inactive; CHRM1 antagonist: inactive; M4 PAM: inactive

How did O=C(CCCN=C1NS(=O)(=O)c2ccccc21)OCC(=O)c1ccc(F)cc1 do in these assays?
CHRM4 agonist: inactive; M1 ag: 22.4; M1 PAM: inactive; M4 antag: inactive; CHRM1 antagonist: inactive; M4 PAM: inactive

What do the screens show for `CC1(C)CC(NC(=O)CSc2ccccc2)CC(C)(C)N1`?
CHRM4 agonist: inactive; M1 ag: inactive; M1 PAM: inactive; M4 antag: inactive; CHRM1 antagonist: inactive; M4 PAM: inactive

How did COc1ccc(C(CNC(=O)CCNC(=O)c2ccccc2Cl)N2CCCC2)cc1 (configuration not stated) do in these assays?
CHRM4 agonist: inactive; M1 ag: inactive; M1 PAM: inactive; M4 antag: inactive; CHRM1 antagonist: inactive; M4 PAM: inactive

Results for OCC1(CCOc2ccccc2)CCN(C2Cc3ccccc3C2)CC1 ?
CHRM4 agonist: inactive; M1 ag: inactive; M1 PAM: inactive; M4 antag: inactive; CHRM1 antagonist: inactive; M4 PAM: inactive

What do the screens show for `CCOC(=O)N1CCN(C(=O)c2ccc(N3C(=O)CCC3=O)cc2)CC1`?
CHRM4 agonist: inactive; M1 ag: inactive; M1 PAM: inactive; M4 antag: inactive; CHRM1 antagonist: inactive; M4 PAM: inactive
